# Autofluor counter: compound fluorescence in toxin protease inhibitor counterscreen | AID 624483 | compound autofluorescence counterscreen, microsphere flow cytometry; hits give high values | hit rate 3.1% among 360,000 | fluorescence intensity (test concentration not listed); in the data active = fluorescence intensity above about 16000; inconclusive = no clear call, values can overlap the other calls
# Mtb FBA inh: Mtb fructose-bisphosphate aldolase inhibition; P9WQA3; purified M. tuberculosis FBA, fluorescence read-out; inhibition, % at 1 µM; hit rate 2.3% among 360,000; in the data active = inhibition above about 27%;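 also: 0% = vehicle and 100% = reference inhibitor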
# Target sequence (P9WQA3 whole entry, looked up): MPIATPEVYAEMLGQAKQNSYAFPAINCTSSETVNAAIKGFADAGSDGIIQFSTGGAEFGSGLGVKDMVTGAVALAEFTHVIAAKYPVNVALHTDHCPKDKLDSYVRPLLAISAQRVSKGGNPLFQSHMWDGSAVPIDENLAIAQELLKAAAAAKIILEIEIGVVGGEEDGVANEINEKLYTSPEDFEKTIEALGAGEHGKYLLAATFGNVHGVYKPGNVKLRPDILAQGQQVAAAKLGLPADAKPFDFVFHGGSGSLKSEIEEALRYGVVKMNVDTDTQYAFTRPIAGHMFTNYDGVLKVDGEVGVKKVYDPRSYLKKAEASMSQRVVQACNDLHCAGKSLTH
# GDH-TPI counter-1: inhibits GDH-TPI coupling enzymes, artifact for Mtb FBA screen | AID 588335 | GDH-TPI coupled enzyme counterscreen, NADH absorbance | inhibition, % at 4.8 µM | hit rate 1.2% among 360,000; in the data active = inhibition above about 30%;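 also: 0% = DMSO wells and 100% = wells lacking the enzyme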
# BoNT F protease: inhibitors of Botulinum neurotoxin F light chain protease; inhibition, % at 10 µM; hit rate 0.22% among 360,000; Multiplex microsphere protease cleavage assay, flow cytometry; in the data active = inhibition above about 35%, passing the limit was not always enough; inconclusive = no clear call, values can overlap the other calls; also: plate controls were buffer without enzyme for full effect and enzyme alone for no effect
# BoNT A protease: inhibitors of Botulinum neurotoxin A light chain protease | multiplex microsphere protease substrate cleavage, flow cytometry | inhibition, % at 10 µM | hit rate 0.17% among 360,000; also: plate controls were buffer without enzyme for full effect and enzyme alone for no effect
# Anthrax LF prot: anthrax lethal factor protease inhibition | P15917 | hit rate 0.12% among 360,000 | multiplex microsphere protease cleavage assay, LF | inhibition, % at 10 µM; also: plate controls were buffer without enzyme for full effect and enzyme alone for no effect
# Mtb FBA inh conf: confirmation of M. tuberculosis fructose-bisphosphate aldolase inhibitors. hit rate 78% among 5,600. inhibition, % at 1 µM. shares compounds with Mtb FBA inh. purified M. tuberculosis FBA, fluorescence read-out; in the data active = inhibition above about 27%;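 also: 0% = vehicle wells and 100% = reference inhibitor wells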
# GDH-TPI counter-2: inhibits GDH-TPI coupling enzymes, flagging Mtb FBA hits. AID 652141. hit rate 81% among 5,600. inhibition, % at 1 µM. shares compounds with Mtb FBA inh. GDH-TPI coupled enzyme counterscreen, fluorescence; in the data active = inhibition above about 10%
# * hit, by the source's call; ? = inconclusive; / = not tested or not shown; + = active, no number. Only some compounds are listed: those with a hit (about 6.6% of all), similar ones and a draw of the others. Rule as the data show it, unless noted: active = inhibition above about 30%; inconclusive = no clear call, values can overlap the other calls; inactive = below that.
SMILES,Autofluor counter,Mtb FBA inh,GDH-TPI counter-1,BoNT F protease,BoNT A protease,Anthrax LF prot,Mtb FBA inh conf,GDH-TPI counter-2
Cc1cc(Cl)ccc1OCC(=O)Nc1ccc(CN2CCOCC2)cc1,6056,0,1,0,0,5,/,/
COc1ccccc1NCCC(=O)OCC(=O)NC1CCCCCC1,2226,1,0,-6,0,-3,/,/
O=c1cnnc(SCc2ccc([N+](=O)[O-])cc2)[nH]1,2191,-1,11,1,0,1,/,/
CCCOc1ccccc1OCC(=O)Nc1cccc(S(=O)(=O)NC2=NCCC2)c1,4846,6,5,-3,3,1,/,/
c1ccc2[nH]c(-c3ccncc3)nc2c1,4696,30*,3,-8,-1,-3,+,179*
CC(=O)Nc1ccc2nc(-c3ccccc3)cn2c1,2500,38*,14,-9,-2,0,+,184*
CC(C)c1ccc(NC(=O)C2CC(=O)N(C(C)C)C2)cc1 (centres undefined),4324,-13,2,?,0,8,/,/
O=C(Oc1ccccc1)c1cc2ccccc2o1,2357,1,11,2,0,3,/,/
Cc1cc(-c2ccccc2)nc2oc(C(=O)NN)c(N)c12,/,39*,9,/,/,/,55*,44*
CCOC(=O)c1cc2c(=O)n3cccc(C)c3nc2n(Cc2ccco2)c1=NC(=O)c1cccnc1,5003,106*,20,-14,0,-9,31*,35*
COc1ccc2oc(-c3ccccc3)c(C(N)=O)c2c1,10119,99*,21,2,1,-4,110*,88*
Cc1cccc(OC(C)C(=O)NC2CCS(=O)(=O)C2)c1C (centres undefined),6151,88*,-1,-23,-1,-2,119*,83*
O=C1CCC(=O)N1c1nc2n(n1)C(c1ccccc1)C=C(c1ccc(Br)cc1)N2 (centres undefined),8795,1,26,-10,-4,?,/,/
O=C1N/C(=C\c2ccsc2)C(=O)N1Cc1ccc(F)cc1,7360,-2,14,1,1,0,/,/
C/C(=N\NC(=O)Cc1cccc2ccccc12)c1ccncc1,2091,1,7,6,1,-1,/,/
CCOC(=O)Nc1nnc(Cc2ccc(Cl)c(Cl)c2)s1,4326,103*,-4,1,-2,3,63*,47*
O=C(O)c1cccc(N2C(=O)c3ccc(Oc4ccc(Cl)cc4)cc3C2=O)c1,4778,3,-3,-6,-1,-1,/,/
Cc1ccc(S(=O)(=O)NCC(=O)OCc2cc(=O)oc3cc(C)ccc23)cc1,3822,3,13,-8,0,-2,/,/
Cc1c(O)ccc2c(CN(C)Cc3ccccc3)cc(=O)oc12,4770,47*,16,-6,0,2,56*,51*
CCOC(=O)COc1nc(-c2ccco2)cc(-c2ccco2)c1C#N,/,80*,15,/,/,/,16,14*
CC(C)(C)c1ccc(-c2nc(C#N)c(NCCCn3ccnc3)o2)cc1,3626,40*,11,?,?,-11,108*,103*
CCN(CC(=O)NCc1ccccn1)S(=O)(=O)c1ccc(Cl)cc1,3655,4,6,3,0,-4,/,/
CC(C)(C)Nc1c2ccccc2nc2ccccc12,3712,42*,-5,-7,-1,0,94*,71*
COC(=O)C1CCN(C2CN(Cc3ccccc3)S(=O)(=O)C2)CC1 (centres undefined),6050,0,/,-8,0,-4,/,/
CC(=O)Nc1ccc(NC(=O)C2(C)Cc3c(-c4ccc5c(c4)OCO5)ccnc3O2)cc1 (centres undefined),3781,52*,0,-2,0,0,6,-6
SMILES,Autofluor counter,Mtb FBA inh,GDH-TPI counter-1,BoNT F protease,BoNT A protease,Anthrax LF prot,Mtb FBA inh conf,GDH-TPI counter-2
CCCCN(C)C(=O)CCC(=O)Nc1ccc2nc(N3CCOCC3)cc(C)c2c1,4173,49*,18,-2,0,-4,154*,125*
Cc1cnc(NC(=O)Nc2ccccc2)c(C)n1,3711,59*,9,0,0,3,-5,-3
CCCn1nc2cc(C(=O)NCc3ccccc3OC)ccc2c1OCC,3061,42*,16,-2,0,1,-2,-4
O=C(O)C1CC=CCC1C(=O)NCc1cn2ccccc2n1 (centres undefined),4863,18,11,-2,1,-11,/,/
Cc1ccc2nc(NCC(=O)O)nc(-c3ccccc3)c2c1,2797,30*,-1,3,1,-1,54*,46*
CCOC(=O)NN1C(=O)c2ccccc2NC1c1ccccn1 (centres undefined),4688,30*,4,-6,0,3,105*,77*
CC(O)Cn1nc([N+](=O)[O-])nc1N (centres undefined),4400,31*,0,-11,-1,-4,180*,153*
CC1=NN(c2cccc(C(=O)O)c2)C(=O)/C1=C\C=C/c1ccccc1,3393,-3,26,-6,-1,-7,/,/
COc1ccc(C2C(C(C)=O)=C(O)C(=O)N2Cc2ccccc2)c(OC)c1 (centres undefined),3668,-1,5,-1,-2,12,/,/
COc1cc2cc(C(c3nnnn3Cc3ccc(F)cc3)N3CCCCCC3)c(=O)[nH]c2cc1OC (centres undefined),18413*,49*,22,0,?,5,-2,-2
Cc1ccnc2nc(NC(=O)c3ccco3)nn12,5731,-5,0,2,1,0,/,/
COc1ccc2nc3oc(C(=O)NC4CCN(Cc5ccccc5)CC4)cc3cc2c1,3134,32*,13,10,2,6,6,2
COc1ccc(/C(O)=C2/C(=O)C(=O)N(CCN3CCNCC3)C2c2cccc([N+](=O)[O-])c2)cc1 (centres undefined),3147,-1,23,12,-2,17,/,/
O=C(CCNC(=O)C1CCN(S(=O)(=O)c2ccc(F)cc2)CC1)NC1CC1,5112,0,9,4,3,-1,/,/
Cc1ccc(C(=O)CSc2nnnn2-c2ccccc2)o1,4844,1,1,-1,0,0,/,/
Cc1c(Cc2ccccc2)c(=O)oc2cc(OCC(=O)NCC3CCC(C(=O)O)CC3)ccc12 (centres undefined),4147,104*,34*,-20,-1,-5,4,-4
N#CC1=C(N)C(C#N)(C#N)C(c2ccc[nH]2)C2CCCC=C12 (centres undefined),10568,3,-5,-4,0,1,/,/
O=c1cc(C(F)(F)F)c2sc(N3CCCCC3)nc2[nH]1,4673,86*,20,-21,-1,-1,162*,125*
Cc1cc(N2CCOCC2)nc2ccc(NC(=O)CCC(=O)N3CCCCC3)cc12,23643*,37*,-1,-2,-1,-3,44*,33*
CC(=O)NCc1ccc(C(=O)COC(=O)COc2ccc(Cl)c(C)c2)s1,2781,1,-3,1,2,0,/,/

# Source: PubChem (several laboratories)
